Inconclusive results are not listed. Where a call stands in place of a potency, no number is given. Unmarked numbers belong to inactive results. Activity calls are given as the source filed them. Calls follow the shape of the dose curve; as a rule, active = well fitted curve in the direction sought with a large enough effect; inconclusive = small, poorly fitted or top-dose-only effect, or another doubt; inactive = no such curve, though single readings can be large; an effect the other way counts as inactive or inconclusive.
How the values were obtained:
[1] = molecular target: N-terminal Xaa-Pro-Lys N-methyltransferase 1 (Homo sapiens) (UniProt Q9BV86); experiment: qHTS Assay for Inhibitors of N-terminal methyltransferase 1 (NTMT1): LOPAC validation of the NTMT1 SAHH-coupled ThioGlo3 Assay (AID 1347143);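 also: SAH from peptide methylation measured as thiol fluorescence via SAHH coupling and ThioGlo3; nearly all actives have a fitted effect of over 70% in size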; also: potency is read from the fitted curve at half-maximal effect
Chain of N-terminal Xaa-Pro-Lys N-methyltransferase 1 (Homo sapiens) (Q9BV86 whole entry, looked up): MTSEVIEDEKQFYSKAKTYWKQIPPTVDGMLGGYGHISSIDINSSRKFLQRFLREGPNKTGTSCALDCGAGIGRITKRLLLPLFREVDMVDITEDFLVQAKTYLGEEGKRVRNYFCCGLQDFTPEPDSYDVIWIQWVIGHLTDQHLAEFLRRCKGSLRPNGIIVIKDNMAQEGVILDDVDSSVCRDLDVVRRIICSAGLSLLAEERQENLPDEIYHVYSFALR
Summary of the method: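 Recombinant human NTMT1 (125nM) was pre-incubated 1 min at room temperature with compounds over a concentration range, then a mix of 100uM SAM, 10uM SAHH and 15uM ThioGlo3 (concentrations in added reagent) was added. ThioGlo3 fluorescence (ex 340/em 450nm) after 30 min was normalized to the initial reading.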

[2] = tested on: Zika virus NS2B-NS3 protease (linked construct); experiment: Confirmatory screen NINDS AMC qHTS for Zika virus inhibitors (AID 1347152); also: top concentration of the series differs between compounds; nearly all actives have a fitted effect of over 70% in size
Summary of the method: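 IC50s from 4-parameter Hill fits of percent inhibition, based on AMC fluorescence gain (340/450 nm) over 15 min with 10 microM Bz-Nle-KRR-AMC. Enzyme: 1 nM linked NS2B-NS3 in Tris-HCl pH 8.0; 15-min compound preincubation.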

[3] = tested on: Zika virus NS2B-NS3 protease (unlinked complex); experiment: Confirmatory screen GU AMC qHTS for Zika virus inhibitors (AID 1347153); also: nearly all actives have a fitted effect of over 70% in size
Summary of the method: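 Unlinked enzyme 25 nM, Tris pH 8.0/0.01% Tween 20; cpd 15 min RT, dark; + AMC substrate 10 µM (Km 18.3 µM); 340/450 nm read at t0 and 15 min; % inhibition → 4-param fit.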

[4] = tested on: Zika virus NS2B-NS3 protease; experiment: Primary screen GU AMC qHTS for Zika virus inhibitors (AID 1347154); also: nearly all actives have a fitted effect of over 70% in size
Summary of the method: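 Unlinked Zika NS2B hydrophilic domain–NS3 protease complex at 25 nM in 10 mM Tris-HCl pH 8.0, 0.01% Tween 20, with an AMC peptide substrate. Fluorescence change (340/450 nm) over 15 min at room temperature, normalized to controls, fitted to 4-parameter Hill.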

[5] = tested on: Zika virus NS2B-NS3 protease (unlinked); experiment: Optimization of GU AMC qHTS for Zika virus inhibitors: Unlinked NS2B-NS3 protease assay (AID 1347151); also: series mostly up to about 52 µM; nearly all actives have a fitted effect of over 80% in size
Summary of the method: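 Fluorescence gain (340/450 nm) over 15 min at room temperature, ~20% conversion, gave percent inhibition fitted to a 4-parameter Hill equation; enzyme was unlinked NS2B-NS3 (25 nM final), pH 8.0 Tris buffer.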

For `CCN1CCc2nc(N)oc2CC1`, the Potency [1] was 56.2 µM (active), the outcome [2] was “inactive” and the outcome [3] was “inactive”. For the same molecule, the outcome [4] was “inactive”.
In the case of `NC(Cc1ccc(Cl)cc1)C(=O)O` (centres undefined), the Potency [1] is reported as “inactive”, the Potency [5] is reported as “inactive” and the activity change, negative = inhibition [4] is reported as -1.34% [at 0.59 µM].
`CN1C(=O)CC[C@H]1c1cccnc1` was tested, and the Potency [1] was “inactive” and the outcome [4] was “inactive”.
`c1ccc2c(c1)CCCC2C1=NCCN1` (centres undefined) was tested, and the Potency [1] was “inactive”, the Potency [5] was “inactive” and the outcome [4] was “inactive”.
For `C(=C\c1ccccc1)/CN1CCN(C(c2ccccc2)c2ccccc2)CC1`, the Potency [1] was “inactive”, the Potency [5] was “inactive” and the outcome [4] was “inactive”.
With `CC(C)(C)NCC(O)c1cc(O)cc(O)c1` (centres undefined) the Potency [1] was “inactive”, the Potency [5] was “inactive” and the outcome [4] was “inactive”.
`CN(C)CC[C@@H](c1ccc(Br)cc1)c1ccccn1` was tested, and the Potency [1] was “inactive”, the Potency [5] was “inactive” and the outcome [4] was “inactive”.
`COC(=O)C1=C(C)NC(C)=C(C(=O)OCCN(C)Cc2ccccc2)C1c1cccc([N+](=O)[O-])c1` (centres undefined) was tested, and the Potency [1] was “inactive”, the Potency [5] was “inactive” and the outcome [4] was “inactive”.
`CN(C)CCCN1c2ccccc2Sc2ccccc21` was tested, and the Potency [1] was 44.7 µM (active), the Potency [5] was “inactive” and the outcome [4] was “inactive”.
With `FC(F)(F)c1ccccc1-n1ccnc1` the Potency [1] was “inactive”, the Potency [5] was “inactive” and the outcome [4] was “inactive”.
For `COC(=O)[C@@H](N)Cc1ccc(O)c(O)c1`, the Potency [5] was “inactive”.
For `CNCCCN1c2ccccc2CCc2ccccc21`, the Potency [5] was “inactive” and the outcome [4] was “inactive”.
With `Cc1ccc(S(=O)(=O)NC(=O)NN2CCCCCC2)cc1` the Potency [5] was “inactive” and the outcome [4] was “inactive”.
`COc1ccc2c(c1OC)C(=O)O[C@@H]2[C@H]1c2c(cc3c(c2OC)OCO3)CCN1C` was tested, and the Potency [5] was “inactive” and the outcome [4] was “inactive”.
For `O=C1CC2(CCCC2)CC(=O)N1CCCCN1CCN(c2ncccn2)CC1`, the Potency [5] was “inactive” and the outcome [4] was “inactive”.
With `COCC(=O)O[C@]1(CCN(C)CCCc2nc3ccccc3[nH]2)CCc2cc(F)ccc2[C@@H]1C(C)C` the Potency [5] was “inactive” and the outcome [4] was “inactive”.
In the case of `CC(=O)[C@]1(O)Cc2c(O)c3c(c(O)c2[C@@H](O[C@H]2C[C@H](N)[C@H](O)[C@H](C)O2)C1)C(=O)c1ccccc1C3=O`, the Potency [5] is reported as “inactive” and the outcome [4] is reported as “inactive”.
`Cc1nc2ccccn2c(=O)c1CCN1CCC(C(=O)c2ccc(F)cc2)CC1` was tested, and the outcome [4] was “inactive”.
With `COc1ccc(CN(CCN(C)C)c2ccccn2)cc1` the Potency [5] was “inactive” and the outcome [4] was “inactive”.
In the case of `CCCCNc1c(C(=O)OCC)c(C)nc2c1cnn2CC`, the Potency [5] is reported as “inactive” and the outcome [4] is reported as “inactive”.
With `Cc1scc2c1N(C(=O)CN1CCN(C)CC1)c1ccccc1NC2=O` the Potency [5] was “inactive” and the outcome [4] was “inactive”.
`CC(C)NCC(O)c1cc(O)cc(O)c1` (centres undefined) was tested, and the Potency [5] was “inactive” and the outcome [4] was “inactive”.
With `Cc1cc(C)c(/C=C2\C(=O)Nc3ccccc32)[nH]1` the outcome [4] was “inactive”.
With `CCO/C([O-])=N/c1c[n+](N2CCOCC2)no1` the Potency [5] was “inactive” and the outcome [4] was “inactive”.
For `CN(C)CCCN1c2ccccc2Sc2ccc(C(F)(F)F)cc21`, the Potency [5] was “inactive” and the outcome [4] was “inactive”.
`CCN(CC)CCOCCOC(=O)C1(c2ccccc2)CCCC1` was tested, and the Potency [5] was “inactive” and the outcome [4] was “inactive”.

Reference: PubChem BioAssay (NCATS)
